The full data set covers some 8,800 targets. This sample favours those with a hit. About 0.5% of all pairs of compound and target were hits. A number with no mark means an inactive call.
Key:
Assay in all cases: log2 fold change, soluble protein after heating vs DMSO (PISA); higher = thermal stabilisation; K562 lysate, 10 uM; active = over 0.2 and 3.5 SD of the protein, either way, in both replicates (recomputed)
[1] = compound: NCC(=O)Nc1ccc(-n2nc(C(F)(F)F)cc2-c2ccc3c(ccc4ccccc43)c2)cc1
Outline: (§1)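 A 30 min treatment with 10 μM compound was applied to crude K562 extract at 1 mg/mL protein in PBS pH 7.4 with 1 mM MgCl2. Heating for 3 min spanned 48°C-58°C, after which aliquots were pooled, adjusted to 0.5% NP-40 at 4°C and spun at 21,000xg for 90 min. TMTpro 16plex LC-MS/MS of the supernatant, with channel sums equalised, gave values recorded as log-two fold change in thermal stability against solvent controls, from duplicates.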

vorinostat = compound: O=C(CCCCCCC(=O)Nc1ccccc1)NO [vorinostat]
Outline: as §1

silmitasertib = compound: O=C(O)c1ccc2c(c1)nc(Nc1cccc(Cl)c1)c1ccncc12 [silmitasertib]
Outline: as §1

[2] = compound: O=C1NC(=O)C(c2cnc3ccccn23)=C1c1cn2c3c(cc(F)cc13)CN(C(=O)N1CCCCC1)CC2
Outline: as §1

entospletinib = compound: c1cn2cc(-c3ccc4cn[nH]c4c3)nc(Nc3ccc(N4CCOCC4)cc3)c2n1 [entospletinib]
Outline: as §1

## ASNS (UniProt P08243)
[1]
  log2 fold change: 0.006
vorinostat
  log2 fold change: -0.373 (active)
silmitasertib
  log2 fold change: -0.01
[2]
  log2 fold change: -0.008
entospletinib
  log2 fold change: 0.029

## ALDH2 (UniProt P05091)
Chain of UniProt P05091 (P05091 whole entry, looked up): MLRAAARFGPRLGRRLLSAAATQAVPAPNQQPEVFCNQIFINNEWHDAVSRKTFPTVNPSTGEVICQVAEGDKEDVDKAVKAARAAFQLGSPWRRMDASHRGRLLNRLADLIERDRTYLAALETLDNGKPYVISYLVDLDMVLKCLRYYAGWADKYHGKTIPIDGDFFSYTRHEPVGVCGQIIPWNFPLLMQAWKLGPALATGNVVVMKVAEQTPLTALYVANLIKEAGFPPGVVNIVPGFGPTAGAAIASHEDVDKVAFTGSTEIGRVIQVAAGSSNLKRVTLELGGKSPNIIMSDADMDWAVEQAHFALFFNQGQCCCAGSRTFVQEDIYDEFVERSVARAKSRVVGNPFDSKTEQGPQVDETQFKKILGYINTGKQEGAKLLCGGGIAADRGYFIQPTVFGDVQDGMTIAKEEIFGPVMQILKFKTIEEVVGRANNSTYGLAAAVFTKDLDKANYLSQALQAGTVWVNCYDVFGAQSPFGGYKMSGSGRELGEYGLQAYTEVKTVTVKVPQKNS
[1]
  log2 fold change: -0.068
vorinostat
  log2 fold change: 0.627 (active)
silmitasertib
  log2 fold change: 0.009
[2]
  log2 fold change: 0.019
entospletinib
  log2 fold change: -0.009

## ABCD3 (UniProt P28288)
[1]
  log2 fold change: -0.019
vorinostat
  log2 fold change: -0.164
silmitasertib
  log2 fold change: 0.113
[2]
  log2 fold change: -0.08
entospletinib
  log2 fold change: 0.034

## ALG8 (UniProt Q9BVK2)
[1]
  log2 fold change: -0.022
vorinostat
  log2 fold change: -0.05
silmitasertib
  log2 fold change: 0.063
[2]
  log2 fold change: -0.008
entospletinib
  log2 fold change: -0.007

## ALDH18A1 (UniProt P54886)
Chain of UniProt P54886 (P54886 whole entry, looked up): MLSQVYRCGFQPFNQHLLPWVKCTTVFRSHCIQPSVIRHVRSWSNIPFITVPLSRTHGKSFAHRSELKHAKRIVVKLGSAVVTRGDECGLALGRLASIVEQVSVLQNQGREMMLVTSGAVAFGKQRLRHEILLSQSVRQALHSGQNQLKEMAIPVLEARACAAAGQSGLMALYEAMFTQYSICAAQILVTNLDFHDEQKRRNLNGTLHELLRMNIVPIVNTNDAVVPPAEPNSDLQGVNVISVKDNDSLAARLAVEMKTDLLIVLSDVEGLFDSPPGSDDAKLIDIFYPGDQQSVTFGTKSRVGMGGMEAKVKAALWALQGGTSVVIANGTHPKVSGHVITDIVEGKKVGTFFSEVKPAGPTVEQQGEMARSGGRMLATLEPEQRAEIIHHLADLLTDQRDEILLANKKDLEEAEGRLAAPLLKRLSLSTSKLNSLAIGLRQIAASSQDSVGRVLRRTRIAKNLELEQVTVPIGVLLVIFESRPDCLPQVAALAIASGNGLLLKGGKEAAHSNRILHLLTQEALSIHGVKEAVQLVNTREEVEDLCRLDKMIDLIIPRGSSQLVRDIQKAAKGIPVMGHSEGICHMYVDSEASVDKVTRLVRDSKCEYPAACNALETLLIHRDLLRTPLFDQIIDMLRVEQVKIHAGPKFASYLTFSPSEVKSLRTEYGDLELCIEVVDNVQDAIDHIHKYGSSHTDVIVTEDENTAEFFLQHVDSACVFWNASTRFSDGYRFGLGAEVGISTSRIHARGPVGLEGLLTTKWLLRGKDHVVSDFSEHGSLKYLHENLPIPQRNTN
[1]
  log2 fold change: 0.023
vorinostat
  log2 fold change: -0.401 (active)
silmitasertib
  log2 fold change: 0.023
[2]
  log2 fold change: -0.015
entospletinib
  log2 fold change: 0.022

## AKR1C3 (UniProt P42330)
[1]
  log2 fold change: -0.009
vorinostat
  log2 fold change: 0.546 (active)
silmitasertib
  log2 fold change: 0.044
[2]
  log2 fold change: 0.009
entospletinib
  log2 fold change: 0.059

## ALG13 (UniProt Q9NP73)
Chain of UniProt Q9NP73 (Q9NP73 whole entry, looked up): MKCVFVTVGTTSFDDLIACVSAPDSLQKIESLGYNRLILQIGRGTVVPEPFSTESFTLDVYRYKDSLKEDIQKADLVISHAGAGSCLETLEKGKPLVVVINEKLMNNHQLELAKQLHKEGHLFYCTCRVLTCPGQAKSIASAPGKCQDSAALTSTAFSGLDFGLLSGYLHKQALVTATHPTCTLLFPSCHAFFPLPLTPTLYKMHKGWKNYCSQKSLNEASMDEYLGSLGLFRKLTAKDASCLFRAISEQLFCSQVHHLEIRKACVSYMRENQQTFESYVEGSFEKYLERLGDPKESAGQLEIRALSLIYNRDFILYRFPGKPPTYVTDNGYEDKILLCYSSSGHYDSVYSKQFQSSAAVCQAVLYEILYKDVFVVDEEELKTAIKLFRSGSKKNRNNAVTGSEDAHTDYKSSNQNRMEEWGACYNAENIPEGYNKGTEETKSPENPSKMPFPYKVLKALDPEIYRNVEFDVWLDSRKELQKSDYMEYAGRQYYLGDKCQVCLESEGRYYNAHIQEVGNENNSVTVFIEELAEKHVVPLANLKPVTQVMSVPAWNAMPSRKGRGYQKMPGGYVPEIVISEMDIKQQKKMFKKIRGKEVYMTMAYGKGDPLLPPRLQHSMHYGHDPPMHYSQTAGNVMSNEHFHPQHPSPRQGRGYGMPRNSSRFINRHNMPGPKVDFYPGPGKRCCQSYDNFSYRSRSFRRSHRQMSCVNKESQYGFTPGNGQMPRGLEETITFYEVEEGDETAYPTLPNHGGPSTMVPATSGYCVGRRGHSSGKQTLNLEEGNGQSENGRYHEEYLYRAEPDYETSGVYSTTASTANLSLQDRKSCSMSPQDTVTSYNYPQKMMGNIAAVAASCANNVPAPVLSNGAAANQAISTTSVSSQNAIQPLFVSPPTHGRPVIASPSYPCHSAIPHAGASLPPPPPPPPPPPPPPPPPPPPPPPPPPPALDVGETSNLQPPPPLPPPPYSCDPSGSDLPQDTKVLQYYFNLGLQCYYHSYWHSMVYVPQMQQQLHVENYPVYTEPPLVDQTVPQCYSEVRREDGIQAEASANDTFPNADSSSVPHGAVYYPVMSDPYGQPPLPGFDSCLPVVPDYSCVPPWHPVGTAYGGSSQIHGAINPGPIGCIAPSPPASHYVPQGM
[1]
  log2 fold change: -0.027
vorinostat
  log2 fold change: -0.339 (active)
silmitasertib
  log2 fold change: -0.01
[2]
  log2 fold change: 0.014
entospletinib
  log2 fold change: -0.082

## ABL2 (UniProt P42684)
Chain of UniProt P42684 (P42684 whole entry, looked up): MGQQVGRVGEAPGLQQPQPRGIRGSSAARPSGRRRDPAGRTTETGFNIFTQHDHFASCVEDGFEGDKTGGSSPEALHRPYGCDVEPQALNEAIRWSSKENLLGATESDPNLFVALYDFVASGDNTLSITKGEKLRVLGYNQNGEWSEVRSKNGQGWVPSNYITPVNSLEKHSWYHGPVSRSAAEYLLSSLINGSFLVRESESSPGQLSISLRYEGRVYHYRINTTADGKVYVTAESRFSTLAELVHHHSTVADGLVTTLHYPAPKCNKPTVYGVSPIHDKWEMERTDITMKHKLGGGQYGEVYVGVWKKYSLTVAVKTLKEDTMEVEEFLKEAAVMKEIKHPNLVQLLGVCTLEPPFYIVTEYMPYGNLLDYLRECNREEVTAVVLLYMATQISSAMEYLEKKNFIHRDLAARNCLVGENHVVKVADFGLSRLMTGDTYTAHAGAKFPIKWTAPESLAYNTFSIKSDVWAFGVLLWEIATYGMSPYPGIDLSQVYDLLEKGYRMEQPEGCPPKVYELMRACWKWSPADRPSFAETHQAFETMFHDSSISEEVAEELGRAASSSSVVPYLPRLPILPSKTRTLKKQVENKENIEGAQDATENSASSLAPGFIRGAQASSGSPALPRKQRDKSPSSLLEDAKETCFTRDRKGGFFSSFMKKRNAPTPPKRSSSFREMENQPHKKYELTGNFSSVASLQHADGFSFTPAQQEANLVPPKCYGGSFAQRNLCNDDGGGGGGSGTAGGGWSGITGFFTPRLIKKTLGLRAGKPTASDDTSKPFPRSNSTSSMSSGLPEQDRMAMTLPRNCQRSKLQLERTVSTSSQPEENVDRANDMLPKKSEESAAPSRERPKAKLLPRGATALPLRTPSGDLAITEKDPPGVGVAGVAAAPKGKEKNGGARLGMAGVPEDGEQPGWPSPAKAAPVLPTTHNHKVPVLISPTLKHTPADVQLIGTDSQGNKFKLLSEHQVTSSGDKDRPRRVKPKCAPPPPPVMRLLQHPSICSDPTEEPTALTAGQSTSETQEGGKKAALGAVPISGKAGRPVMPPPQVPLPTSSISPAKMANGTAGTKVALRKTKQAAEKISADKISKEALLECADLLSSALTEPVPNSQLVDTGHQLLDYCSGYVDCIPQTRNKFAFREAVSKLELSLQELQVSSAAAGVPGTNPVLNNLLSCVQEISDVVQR
[1]
  log2 fold change: -0.093
vorinostat
  log2 fold change: -0.274
silmitasertib
  log2 fold change: 0.073
[2]
  log2 fold change: -0.055
entospletinib
  log2 fold change: -0.05

## AP3D1 isoform 5 (UniProt O14617)
Chain of UniProt O14617 (O14617 whole entry, looked up): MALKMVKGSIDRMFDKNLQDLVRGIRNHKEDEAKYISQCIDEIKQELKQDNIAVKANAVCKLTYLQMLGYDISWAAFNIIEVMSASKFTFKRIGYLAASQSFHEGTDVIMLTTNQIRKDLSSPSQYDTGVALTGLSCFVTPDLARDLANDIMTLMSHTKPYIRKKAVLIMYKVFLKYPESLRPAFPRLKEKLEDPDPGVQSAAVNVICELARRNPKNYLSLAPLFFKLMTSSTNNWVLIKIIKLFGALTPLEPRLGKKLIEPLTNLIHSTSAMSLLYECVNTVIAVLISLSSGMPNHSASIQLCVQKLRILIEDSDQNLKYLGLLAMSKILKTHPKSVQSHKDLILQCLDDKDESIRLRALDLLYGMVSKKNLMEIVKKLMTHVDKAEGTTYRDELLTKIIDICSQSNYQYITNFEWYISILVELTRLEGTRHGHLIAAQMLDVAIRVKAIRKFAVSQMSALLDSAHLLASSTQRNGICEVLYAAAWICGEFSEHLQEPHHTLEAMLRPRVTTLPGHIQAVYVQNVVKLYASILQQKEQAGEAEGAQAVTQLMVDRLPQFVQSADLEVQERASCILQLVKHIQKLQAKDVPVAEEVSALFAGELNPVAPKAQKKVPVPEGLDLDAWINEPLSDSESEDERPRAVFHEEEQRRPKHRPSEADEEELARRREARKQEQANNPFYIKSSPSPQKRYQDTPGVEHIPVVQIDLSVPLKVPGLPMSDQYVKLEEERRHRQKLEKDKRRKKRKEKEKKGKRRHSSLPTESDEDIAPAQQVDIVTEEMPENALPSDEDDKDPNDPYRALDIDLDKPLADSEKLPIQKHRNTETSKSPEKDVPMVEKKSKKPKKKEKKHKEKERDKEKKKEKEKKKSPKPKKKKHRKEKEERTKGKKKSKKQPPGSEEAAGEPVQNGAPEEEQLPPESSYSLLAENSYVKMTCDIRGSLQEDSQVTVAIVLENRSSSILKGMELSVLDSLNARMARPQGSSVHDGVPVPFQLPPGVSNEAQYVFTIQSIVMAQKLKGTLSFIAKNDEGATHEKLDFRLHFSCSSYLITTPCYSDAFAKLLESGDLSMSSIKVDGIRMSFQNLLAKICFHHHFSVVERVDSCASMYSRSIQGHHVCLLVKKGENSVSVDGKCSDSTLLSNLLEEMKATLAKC
[1]
  log2 fold change: -0.001
vorinostat
  log2 fold change: -0.015
silmitasertib
  log2 fold change: -0.003
[2]
  log2 fold change: 0.012
entospletinib
  log2 fold change: 0.006

— the supplement of paper PMC10849652
